Source: the supplement of paper PMC12645437, “Orthogonal IMiD-Degron Pairs Induce Selective Protein Degradation in Cells” (ACS Chemical Biology, 2025)
Whole data set: some 8,300 sequences, median “log2 fold change of degron read counts, EGFP-low vs EGFP+ sorted cells (limma voom), compound-induced degradation” near -1.1, cut for the highest 2% near 3.2. Many of the other results were omitted from the sample, so the highest values are more common in it than they were.

Target: T1, CRBN, Q96SW2
T1 chain: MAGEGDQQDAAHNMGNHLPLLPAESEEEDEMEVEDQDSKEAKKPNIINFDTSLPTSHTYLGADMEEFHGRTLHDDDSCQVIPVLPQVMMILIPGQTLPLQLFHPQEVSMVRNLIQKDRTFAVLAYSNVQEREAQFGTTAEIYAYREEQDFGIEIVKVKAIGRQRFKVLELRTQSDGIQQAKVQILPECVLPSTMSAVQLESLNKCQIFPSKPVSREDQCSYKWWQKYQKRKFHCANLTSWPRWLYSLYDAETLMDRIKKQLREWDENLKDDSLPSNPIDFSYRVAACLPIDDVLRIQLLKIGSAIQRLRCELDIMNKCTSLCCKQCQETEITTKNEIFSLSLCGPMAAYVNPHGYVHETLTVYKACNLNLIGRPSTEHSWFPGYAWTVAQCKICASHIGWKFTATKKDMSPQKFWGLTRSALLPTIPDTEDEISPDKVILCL
Assay: log2 fold change of degron read counts, EGFP-low vs EGFP+ sorted cells (limma voom), compound-induced degradation; higher = more compound-induced degradation of the degron-EGFP fusion; degrons are variants of IKZF1/3 zinc finger 2; compound dose not given here
Details: Jurkat, 18 h

[1] = compound: compound 19 (5-tert-butyl-thalidomide)
[2] = compound: compound 22 (5-morpholino-thalidomide)
[3] = compound: compound 33 (diphenyl IMiD analogue)
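Further: pooled lentiviral library of zinc finger degron-EGFP fusions in mCherry-positive Jurkat cells, FACS-sorted after compound exposure, with degron abundance counted by next-generation sequencing.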

Sequence	log2 fold change of degron read counts [1]	log2 fold change of degron read counts [2]	log2 fold change of degron read counts [3]	log2 fold change of degron read counts (compound: thalidomide)
LYCNQCGFFCTQKGNLLRHIKL [46L_47Y_49N_50Q_52G_53F_54F_55C_67L_, Q9UKT9]	-0.205	-0.821	-0.706	-0.795
FFCDICGAGFTQKGNLLRHIKL [46F_47F_49D_50I_52G_53A_54G_55F_67L_, Q9UKT9]	2.9	1.78	0.35	-0.766
FQCNQCGHIFTQKGNLLRHIKL [46F_47Q_49N_50Q_52G_53H_54I_55F_67L_, Q9UKT9]	-2.78	-2.92	-2.91	-2.7
FICNQCGAAFTQKGNLLRHIKL [46F_47I_49N_50Q_52G_53A_54A_55F_67L_, Q9UKT9]	-2.19	-0.99	-0.297	-0.649
LCCEICGFNCTQKGNLLRHIKL [46L_47C_49E_50I_52G_53F_54N_55C_67L_, Q9UKT9]	-0.957	-1.02	0.0485	0.0948
FECPICGAKFTQKGNLLRHIKL [46F_47E_49P_50I_52G_53A_54K_55F_67L_, Q9UKT9]	0.543	-0.648	0.0161	3
FSCNICGAEFTQKGNLLRHIKL [46F_47S_49N_50I_52G_53A_54E_55F_67L_, Q9UKT9]	-0.854	0.252	0.443	0.069
FMCEICGHPFTQKGNLLRHIKL [46F_47M_49E_50I_52G_53H_54P_55F_67L_, Q9UKT9]	-1.77	-1.41	0.426	-0.396
FYCEICGADFTQKGNLLRHIKL [46F_47Y_49E_50I_52G_53A_54D_55F_67L_, Q9UKT9]	1.04	1.57	0.298	-1.13
FVCEICGAMFTQKGNLLRHIKL [46F_47V_49E_50I_52G_53A_54M_55F_67L_, Q9UKT9]	0.202	0.968	1.67	2.16
FYCEICGAPFTQKGNLLRHIKL [46F_47Y_49E_50I_52G_53A_54P_55F_67L_, Q9UKT9]	3.86	3.74	3.06	2.44
FMCEICGAPFTQKGNLLRHIKL [46F_47M_49E_50I_52G_53A_54P_55F_67L_, Q9UKT9]	3.59	3.43	3.13	2.94
FVCEICGAPFTQKGNLLRHIKL [46F_47V_49E_50I_52G_53A_54P_55F_67L_, Q9UKT9]	3.26	3.62	2.49	3.65
FFCEICGHPFTQKGNLLRHIKL [46F_47F_49E_50I_52G_53H_54P_55F_67L_, Q9UKT9]	0.211	-0.726	-0.864	-1.23
FVCEICGADFTQKGNLLRHIKL [46F_47V_49E_50I_52G_53A_54D_55F_67L_, Q9UKT9]	-1.49	-0.553	-0.517	0.943
FFCEICGAPFTQKGNLLRHIKL [46F_47F_49E_50I_52G_53A_54P_55F_67L_, Q9UKT9]	3.4	3.34	2.28	1.95
FFCEICGADFTQKGNLLRHIKL [46F_47F_49E_50I_52G_53A_54D_55F_67L_, Q9UKT9]	0.436	1.48	-0.411	-0.679
FYCEQCGAPFTQKGNLLRHIKL [46F_47Y_49E_50Q_52G_53A_54P_55F_67L_, Q9UKT9]	1.97	1.06	0.568	-1.07
FMCEICGADFTQKGNLLRHIKL [46F_47M_49E_50I_52G_53A_54D_55F_67L_, Q9UKT9]	-1.98	-1.6	1.99	-0.153
